# Mdm2 MdmX PPI: human Mdm2/MdmX binding inhibition. O15151+Q00987. SaOS-2 split-luciferase Mdm2/MdmX complementation, luminescence. inhibition, % at 8 µM. 3% of 330,000 active. AID 485346;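 active = inhibition of at least 50% at 8 µM in the primary screen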
# Target sequence (O15151 whole entry, looked up): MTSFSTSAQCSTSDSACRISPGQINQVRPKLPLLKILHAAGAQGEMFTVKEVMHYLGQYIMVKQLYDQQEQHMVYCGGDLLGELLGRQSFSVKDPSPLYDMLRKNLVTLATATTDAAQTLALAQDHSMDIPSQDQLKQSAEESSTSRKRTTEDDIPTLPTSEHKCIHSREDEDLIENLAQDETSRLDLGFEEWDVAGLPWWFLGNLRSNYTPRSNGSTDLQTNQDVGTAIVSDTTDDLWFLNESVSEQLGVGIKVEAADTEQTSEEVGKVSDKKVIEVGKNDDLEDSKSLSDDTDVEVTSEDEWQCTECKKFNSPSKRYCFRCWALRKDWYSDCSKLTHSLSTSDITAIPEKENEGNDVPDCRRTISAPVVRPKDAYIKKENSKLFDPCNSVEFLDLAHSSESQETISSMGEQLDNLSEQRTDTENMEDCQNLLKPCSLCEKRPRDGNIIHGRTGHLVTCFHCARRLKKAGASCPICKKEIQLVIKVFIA
# Target sequence (Q00987 whole entry, looked up): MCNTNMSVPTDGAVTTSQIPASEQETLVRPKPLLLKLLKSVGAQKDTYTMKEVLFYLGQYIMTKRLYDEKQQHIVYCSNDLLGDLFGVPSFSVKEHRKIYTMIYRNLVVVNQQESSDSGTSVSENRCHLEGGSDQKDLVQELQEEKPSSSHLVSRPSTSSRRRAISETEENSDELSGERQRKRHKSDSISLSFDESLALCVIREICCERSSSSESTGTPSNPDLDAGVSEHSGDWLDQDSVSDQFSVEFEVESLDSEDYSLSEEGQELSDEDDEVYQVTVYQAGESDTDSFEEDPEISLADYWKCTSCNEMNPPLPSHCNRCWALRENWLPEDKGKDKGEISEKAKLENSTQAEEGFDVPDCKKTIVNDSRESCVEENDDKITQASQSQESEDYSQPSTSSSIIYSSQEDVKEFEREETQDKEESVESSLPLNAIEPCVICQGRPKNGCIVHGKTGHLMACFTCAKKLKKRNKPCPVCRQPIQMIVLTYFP
# TIM10 inh: inhibits growth of TIM10 yeast strain; S. cerevisiae TIM10 strain growth, BacTiter-Glo luminescence, 24 h; inhibition, % at 10 µM; 1.4% of 330,000 active; AID 463195;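 active = inhibition of 40% or more at the single tested concentration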;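 also: wild-type TIM10 isogenic control strain grown at permissive 25 °C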
# tim10-1 inh: tim10-1 yeast growth inhibition | inhibition, % at 20 µM | S. cerevisiae tim10-1 ts strain growth, BacTiter-Glo, 24 h | 2.2% of 330,000 active;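 active = inhibition of at least 40%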;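 also: mutant grown at 25 °C; 0% = DMSO wells with yeast and 100% = wells holding no yeast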
# MPTP inh: permeability transition pore inhibition | isolated mouse mitochondria, Ca2+ swelling absorbance, 30 min | inhibition, % at 10 µM | 1.4% of 360,000 active | AID 602449;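 active = inhibition of 50% or more, scaled per plate between neutral and stimulator controls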;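 also: 0% = DMSO wells given calcium and 100% = 1 mM EGTA wells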
# tim23-1 inh: inhibits growth of tim23-1 mutant yeast. S. cerevisiae tim23-1 growth, BacTiter-Glo luminescence, 24 h. inhibition, % at 20 µM. 1.3% of 330,000 active. AID 463212;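 active = growth inhibition of the mutant yeast at or above 50%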;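 also: temperature-sensitive mutant grown at 25 °C; plate controls were DMSO-treated mutant yeast for no effect and medium wells lacking yeast for full effect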
# TIM10 conf: TIM10 yeast growth inhibition, confirmed | S. cerevisiae tim10 strain growth, BacTiter-Glo luminescence, 24 h | inhibition, % at 10 µM | 63% of 4,600 active | shares compounds with TIM10 inh;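 active = inhibition of yeast growth at or above a set limit in either of two replicates at 10 µM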;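 also: this counterscreen used the strain with wild-type TIM10; 0% = yeast with DMSO and 100% = medium wells lacking yeast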
# tim23-1 confirm: confirmation of tim23-1 mutant yeast growth inhibitors | S. cerevisiae tim23-1 growth, BacTiter-Glo luminescence, 24 h | inhibition, % at 20 µM | AID 463218 | 83% of 4,400 active | shares compounds with tim23-1 inh;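 active = inhibition above about 39% in either of two replicate wells at 20 µM, limit read from the data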;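 also: temperature-sensitive tim23-1 mutant grown at 25 °C; 0% = DMSO wells with yeast and 100% = medium wells without yeast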
# Mdm2 MdmX conf: human Mdm2/MdmX binding inhibition, confirmed | AID 489028 | luminescent assay | 55% of 10,000 active | inhibition, % at 8 µM | shares compounds with Mdm2 MdmX PPI; in the data active = inhibition above about 40%
# FLuc counter: inhibits full-length luciferase, flagging false Mdm2/MdmX hits; shares compounds with Mdm2 MdmX PPI; SaOS-2 full-length luciferase counterscreen, luminescence; inhibition, % at 8 µM; 77% of 6,200 active;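 active = mean inhibition at 8 µM reaching about 37%, which flags the compound as non-specific, limit read from the data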;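 also: p53-null SaOS-2 cells with luciferase driven by a doxycycline-inducible promoter; compound on cells about two nights before reading with doxycycline added after day one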
# * = called active by the depositor; . = not tested or not shown. Compounds with a hit are over-represented: about 6.3% of the library has one in this group of screens.
SMILES,Mdm2 MdmX PPI,TIM10 inh,tim10-1 inh,MPTP inh,tim23-1 inh,TIM10 conf,tim23-1 confirm,Mdm2 MdmX conf,FLuc counter
COc1ccc(Cn2cc(CN3CCc4onc(-c5ccc(Br)cc5)c4C3=O)nn2)cc1,.,.,.,1.5,.,.,.,.,.
Cc1ccc(NC(=O)Cn2c(O)c(N=NC(N)=O)c3ccccc32)cc1,24.6,-2.3,-2.9,0.8,5.5,.,.,.,.
COc1ccc(Nc2ccc3c(c2)=NC2(CCCCC2)[N+]=3[O-])cc1,100.4*,46.6*,37.0,8.0,35.8,4.5,.,59.2*,39.2*
CCOC(=O)CS(=O)(=O)c1nc(-c2ccccc2)cc(C(F)(F)F)n1,100.6*,44.2*,38.1,-4.1,64.3*,55.2*,-40.6,97.7*,-0.5
COc1cccc(C(=O)N/N=C(/c2ccccc2)c2ccccn2)c1,84.3*,40.1*,34.7,-3.8,35.1,5.4,.,78.7*,39.2*
CCN(CC)CCNC(=O)c1ccc2c(c1NCCO)C(=O)c1ccccc1C2=O,91.1*,43.5*,29.3,8.7,69.7*,48.5*,60.0*,83.7*,4.0
COc1cccc(OC)c1NC(=O)c1ccc(-c2cc(Cl)ccc2Cl)o1,.,.,.,-0.9,.,.,.,.,.
O=C(Nc1ccc(-c2cn3ccccc3n2)cc1)c1ccco1,-158.2,44.3*,-17.6,-14.3,59.5*,1.1,59.1*,.,.
O=C1c2ccccc2C(=O)N1CC1CCCO1 (stereo unspecified),12.1,-2.6,-17.8,0.4,-6.5,.,.,.,.
O=C(CCCOc1ccc(Cl)cc1Cl)N/N=C/c1ccccc1O,75.6*,41.3*,-1.2,34.0,38.8,39.6*,.,81.5*,22.0
Cc1ccc(-c2nc(-c3ccccc3)no2)cc1,-293.7,2.1,11.1,-0.2,10.9,.,.,.,.
CCOC(=O)CCS(=O)(=O)c1nc(-c2ccccc2)cc(C(F)(F)F)n1,100.3*,51.9*,17.5,-0.7,21.2,57.8*,.,100.2*,51.2*
c1ccc(N2CCN(c3nc(-c4ccccn4)nc4ccccc34)CC2)cc1,58.5*,40.4*,14.8,-1.9,-6.8,4.6,.,31.1,.
Cc1cc(NC(=O)c2cccc(S(=O)(=O)N3c4ccccc4CC3C)c2)no1 (stereo unspecified),25.0,-19.0,-12.7,2.3,22.7,.,.,.,.
COC(=O)CCS(=O)(=O)c1nc(-c2ccccc2)cc(C(F)(F)F)n1,83.7*,45.0*,19.6,-1.0,34.1,31.3*,.,100.2*,51.4*
COc1ccc(NC(=O)Nc2ccc3c(c2)C(=O)N([C@H](C)CO)C[C@@H](C)[C@@H](CN(C)C(=O)C2CCCCC2)OCCCC[C@H](C)O3)cc1,.,.,.,-1.1,.,.,.,.,.
COc1ccc(Nc2nc(N)nc(CSC(=S)N3CCCCC3C)n2)cc1 (stereo unspecified),22.1,40.0,29.3,3.2,53.1*,24.3,44.9*,.,.
O=C1NC(Cc2ccccc2)c2nc3ccccc3c(=O)n2-c2cc3ccccc3cc21 (stereo unspecified),.,.,.,-0.6,.,.,.,.,.
COc1ccc(OC)c(NC(=O)NCc2ccc(F)cc2)c1,-17.3,9.9,3.2,0.3,25.2,.,.,.,.
Oc1cccc(Nc2nc(-c3ccccc3)nc3ccccc23)c1,23.9,58.7*,21.0,2.7,82.5*,55.5*,53.6*,.,.
N#Cc1c(-c2ccc(F)cc2)noc1N,7.6,26.2,32.1,-1.5,19.8,.,.,.,.
NNC(=O)CSc1cccc2cccnc12,16.9,11.0,26.2,4.9,8.5,.,.,.,.
CN(C)c1ccc(CNC(=O)/C=C/[C@H]2O[C@@H](n3ccc(=O)[nH]c3=O)[C@H](O)[C@@H]2O)cc1,.,.,.,-0.3,.,.,.,.,.
Cc1ccc(NC(=S)NCCC(c2ccccc2)c2ccccc2)c(C)c1,61.4*,48.7*,20.5,12.9,19.9,33.0*,.,4.2,.
Cc1ccsc1/C=N/NC(=O)c1ccc2c(c1)OCCO2,-66.5,48.8*,29.7,5.5,56.2*,52.2*,72.1*,.,.
SMILES,Mdm2 MdmX PPI,TIM10 inh,tim10-1 inh,MPTP inh,tim23-1 inh,TIM10 conf,tim23-1 confirm,Mdm2 MdmX conf,FLuc counter
CC(C)(C)NC(=O)C1C(c2ccc(C(F)(F)F)cc2)=Nc2ccccc2N1C(=O)c1cccc2ccccc12 (stereo unspecified),.,.,.,3.2,.,.,.,.,.
c1ccc(OCCOCCN2CCN(C(c3ccccc3)c3ccccc3)CC2)cc1,52.0*,43.1*,28.6,0.7,14.0,-4.0,.,15.1,.
C=CCN(c1nc(C)cc(OC)n1)S(=O)(=O)c1ccccc1,9.9,5.3,33.2,-0.7,35.7,.,.,.,.
N#C/C(=C\c1ccccc1)C(=O)N1CCN(c2ccccc2F)CC1,26.1,47.2*,26.1,-2.7,66.4*,44.5*,48.5*,.,.
C=C(C)COc1ccc(-c2[nH]ncc2-c2ccc(Br)cc2)c(O)c1,59.7*,49.2*,-7.3,10.5,26.7,-17.9,.,61.9*,44.4*
COc1ccc(/C=C2\SC(=O)N(CCNC(=O)C3=COCCO3)C2=O)cc1,-4.4,-13.5,-9.7,-3.5,3.1,.,.,.,.
COc1cccc(/C=N/NC(=O)c2c(C)nc3ccc(Cl)cn23)c1O,68.2*,48.1*,25.7,1.4,58.8*,64.8*,58.3*,78.3*,34.5
CN1/C(=C\C(=O)c2cccs2)Sc2ccccc21,-50.8,62.8*,38.4,-5.3,59.0*,60.3*,80.3*,.,.
CCC1CCCCN1C(=S)NC(=O)c1cc(Br)ccc1Cl (stereo unspecified),28.7,52.8*,35.0,-1.0,57.7*,51.9*,53.2*,.,.
CCCNC(=O)C1(C)CCN(C(=O)c2cccc(Cl)c2)C1 (stereo unspecified),.,.,.,-0.1,.,.,.,.,.
O=C1C(=O)c2ccc(-c3ccccc3)cc2-c2ccccc21,84.1*,43.9*,36.3,13.4,59.2*,61.2*,55.8*,100.2*,52.0*
Cc1ccc(C(=O)O/N=C/c2c(N3CCOCC3)n(C)c3ccccc23)cc1,51.4*,42.2*,30.9,0.7,39.8,32.0*,.,40.5*,7.2
CCOC(=O)c1cc(CC)sc1NC(=O)c1cc(OCC)c(OCC)c(OCC)c1,3.1,12.1,17.7,2.1,-4.9,.,.,.,.
c1ccc2c(c1)ncn2CCC1CCCCC1,12.1,41.8*,33.6,3.5,53.4*,35.2*,18.7,.,.
Cc1cccc(Nc2nnc(SCC(=O)c3c(N)n(C4CC4)c(=O)[nH]c3=O)s2)c1,21.7,-4.4,8.6,1.8,1.2,.,.,.,.
COc1cccc(/C=N/NC(=O)c2cc(-c3ccccn3)nc3ccccc23)c1O,75.5*,44.6*,19.5,-1.2,24.8,7.0,.,60.0*,40.0*
CCN(CC)S(=O)(=O)c1ccc(/C(O)=C(\C#N)c2nc3ccccc3n2C)cc1,18.5,8.2,10.7,-1.1,2.4,.,.,.,.
CCN(CC)c1ncnc2c1ncn2[C@H]1CN(Cc2ccncc2)C[C@@H](CO)O1,.,.,.,0.1,.,.,.,.,.
O=c1c(-c2ccc3c(c2)OCCO3)coc2cc(O)cc(O)c12,-177.8,41.0*,35.2,23.7,56.2*,36.2*,49.1*,.,.

# Bioassay records (PubChem BioAssay)
